# ABHD5 PLIN5 PPI = inhibitors of human ABHD5-perilipin-5 interaction; Q00G26+Q8WTS1; Split G. princeps luciferase complementation, luminescence, 4 h; inhibition, % at 4 µM; 360,000 compounds, 0.78% hits; AID 602281;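 active means inhibition above the mean inhibition across every tested compound plus 3 SD, cut at about 22% in these data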;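 further: 0% = DMSO only wells and the 100% control is not disclosed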
# Target sequence (Q00G26 whole entry, looked up): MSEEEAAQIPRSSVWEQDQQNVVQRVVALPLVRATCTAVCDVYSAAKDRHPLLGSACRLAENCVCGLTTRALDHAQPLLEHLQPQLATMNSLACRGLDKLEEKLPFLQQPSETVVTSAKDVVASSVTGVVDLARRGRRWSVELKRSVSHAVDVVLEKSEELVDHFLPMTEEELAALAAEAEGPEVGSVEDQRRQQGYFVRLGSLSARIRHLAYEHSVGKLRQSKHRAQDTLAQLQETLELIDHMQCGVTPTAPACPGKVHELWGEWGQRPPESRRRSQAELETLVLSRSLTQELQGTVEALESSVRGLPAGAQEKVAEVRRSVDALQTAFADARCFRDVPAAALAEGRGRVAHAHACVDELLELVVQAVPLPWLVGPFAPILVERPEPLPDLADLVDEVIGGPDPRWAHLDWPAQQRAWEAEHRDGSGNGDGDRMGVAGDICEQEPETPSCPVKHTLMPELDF
# Target sequence (Q8WTS1 whole entry, looked up): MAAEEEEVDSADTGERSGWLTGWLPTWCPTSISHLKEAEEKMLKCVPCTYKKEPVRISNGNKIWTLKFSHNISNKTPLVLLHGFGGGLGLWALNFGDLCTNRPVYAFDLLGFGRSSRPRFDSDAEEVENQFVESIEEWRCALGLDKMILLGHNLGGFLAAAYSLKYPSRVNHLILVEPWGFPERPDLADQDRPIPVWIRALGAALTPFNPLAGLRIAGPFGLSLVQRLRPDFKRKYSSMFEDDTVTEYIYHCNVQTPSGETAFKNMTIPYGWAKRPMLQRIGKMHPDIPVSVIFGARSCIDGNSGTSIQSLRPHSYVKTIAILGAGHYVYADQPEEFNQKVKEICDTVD
# HIF-2a inh = HIF-2a inhibition. 786-0 RCC cells HIF-2a reporter, luciferase luminescence, overnight. inhibition, % at 18.8 µM. 360,000 compounds, 0.72% hits. AID 624352;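 active means inhibition of the luminescence signal of 40% or more relative to plate controls, in a single-dose primary screen at 18.75 µM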
# Peg3 prom inh = reduces Peg3 promoter-driven luciferase expression in HeLa; HeLa PEG-Prom luciferase reporter, luminescence, overnight; inhibition, % at 20 µM; 360,000 compounds, 1.7% hits; AID 588405;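 active means inhibition of at least 50% at 20 µM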
# KKLEB tox = counter-screen for CF NF-kB inhibitors: cytotoxicity; KKLEB CF airway cells viability, ATPlite luminescence, overnight; hits give low values; cells stimulated with P. aeruginosa culture filtrate; activity change (cytotoxicity), % at 5 µM; 360,000 compounds, 0.36% hits;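 active means corrected activity change at or below -50% at 5 µM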
# CF NFkB inh = inhibitors of cystic fibrosis induced NF-kB. KKLEB NF-kB-GFP reporter, PAF-induced, GFP fluorescence overnight. inhibition, % at 5 µM. 360,000 compounds, 0.86% hits;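 active means at least 50% inhibition at 5 µM, scaled per plate between neutral and stimulator controls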;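 further: PAF is a Pseudomonas aeruginosa culture filtrate used as stimulus; plate controls were PAF-stimulated DMSO wells for no effect and unstimulated DMSO wells for full effect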
# MITF TRPM1 inh = inhibitors of MITF-driven TRPM1 promoter in melanoma cells; AID 488899; SK-MEL-5 TRPM1 promoter luciferase, 24 h; inhibition, % at 12.5 µM; 330,000 compounds, 0.83% hits;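 active means mean inhibition across replicates of 60% or more, whatever share of single replicates reaches that level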
# ABHD5-PLIN5 conf = confirmation of human ABHD5-PLIN5 interaction inhibitors | biochemical ABHD5-PLIN5 interaction, luminescence | shares compounds with ABHD5 PLIN5 PPI | 2,200 compounds, 67% hits | inhibition, % at 4 µM | AID 651612; in the data active means inhibition above about 23%;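 further: 0% = DMSO vehicle wells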
# HNF4 split-luc = active in HNF4 split-luciferase counter-screen for ABHD5-PLIN5 inhibitors. inhibition, % at 4 µM. shares compounds with ABHD5 PLIN5 PPI. HNF4 dimerization, luminescence, biochemical. 2,200 compounds, 77% hits;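 active means mean inhibition across replicate wells exceeding the computed hit threshold, cut at about 13% in these data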;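 further: light from luciferase halves that rejoin when HNF4 fusion proteins dimerize; 0% = DMSO only wells and the 100% control is not given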
# Numbers without * were called inactive; . = no result given; ! = not active in a repeat. Shown are actives, neighbours in structure and some others; about 3.1% of the full set was active somewhere.
SMILES,ABHD5 PLIN5 PPI,HIF-2a inh,Peg3 prom inh,KKLEB tox,CF NFkB inh,MITF TRPM1 inh,ABHD5-PLIN5 conf,HNF4 split-luc
O=C(/C=C/c1ccccc1)COC(=O)c1ccccc1,59*,-6,10,8,-9,-11,80*,92*
O=S(=O)(c1c(F)cccc1F)N1CCN(Cc2c(O)ccc3ccccc23)CC1,27*,15,-9,-12,25,14,43*,77*
COC(=O)Cc1ccc(NC(=S)N2CCN(c3cc(Cl)ccc3C)CC2)cc1,3,6,-2,-7,8,12,.,.
OC1CC2CCC(C1)N2CCCN1c2ccccc2Sc2ccc(Cl)cc21 (stereo not given),27*,-17,105*,-5,38,91*,18,16*
Cc1ccc(/C(C#N)=C\c2ccc(N3CCOCC3)o2)cc1,88*,-150,-160,9,-60,-42,62*,106*
CCC(C)N(C(=O)COC(=O)COc1c(C)cc(C)cc1C)C1CCS(=O)(=O)C1 (stereo not given),1,6,5,-18,-6,5,.,.
COc1cccc(C(=O)/C=C/c2ccc(N3CCCCC3)c([N+](=O)[O-])c2)c1,29*,-48,66*,-34,25,11,87*,73*
COCCCNC(=O)C[C@H]1C[C@H](C(=O)N2CCOCC2)[C@@]2(CCC3CCCC3)c3[nH]c4ccc(Cl)cc4c3CCN2C1=O,-1,-12,14,12,-3,15,.,.
CC(=O)Nc1ccc(S(=O)(=O)Oc2cccc(/C=C3\SC(N)=NC3=O)c2)cc1,28*,6,2,-8,-6,13,35*,22*
CCN1CCN(Cc2ccc(NC(=O)c3ccc(C)c(/C=C/c4cnc(Nc5cc(N6CCNCC6)nc(C)n5)cn4)c3)cc2C(F)(F)F)CC1,28*,1,96*,-8,76*!,98*,36*,5
CC(C)C1Cc2[nH]c(=S)[nH]c(=O)c2C(c2ccc(Cl)cc2)O1 (stereo not given),-2,8,4,-1,12,.,.,.
Cc1ccc(-c2cc(C(=O)N/N=C/C(Br)=C/c3ccccc3)n[nH]2)o1,27*,-15,-16,0,39,12,14,39*
O=C1c2[nH]nc(-c3ccccc3O)c2C(c2ccc(F)cc2)N1Cc1ccco1 (stereo not given),-3,31,32,11,0,10,.,.
CC(C)Oc1ccc(/C(O)=C2/C(=O)C(=O)N(CCN(C)C)C2c2cccs2)cc1 (stereo not given),0,-56,-69,-11,27,-3,.,.
CCOC(=O)C1CCCCN1C(=O)/C(=C/c1ccc(OC)cc1)c1ccc(OC)c(OC)c1 (stereo not given),24*,11,10,-2,-7,4,-4,0
CCn1c(CC(=O)Nc2ccc(F)cc2)nnc1SCC(=O)N1CCOCC1,8,11,-24,8,-8,-5,.,.
Cc1cccc(C)c1NC(=O)C(c1ccccc1F)n1c(=O)c(-c2ccco2)nc2ccccc21 (stereo not given),86*,18,.,.,.,.,76*,28*
O=C(Nc1cc(-c2ccccc2)[nH]n1)c1ccc(Cl)cc1,-6,-284,-309,9,19,-46,.,.
O=C(Cn1sc2ccccc2c1=O)Nc1ccc(Br)cc1,65*,7,0,-9,-3,.,81*,118*
O=C(/C=C/c1ccc(Cl)cc1)c1cccnc1,80*,32,44,-4,12,3,96*,100*
CCCCC1Cc2[nH][nH]c(=O)c2C(c2ccc(Cl)cc2)O1 (stereo not given),28*,-3,.,.,.,.,6,25*
CC1CC(C)CN(C(=O)CN2C(=O)NC(c3ccccc3)(c3ccccc3)C2=O)C1 (stereo not given),34*,7,11,5,-9,9,3,3
COc1ccc(S(=O)(=O)/N=C2/C=CC(=O)C(C)=C2C)cc1,16,9,13,22,-11,7,.,.
O=S(=O)(NCc1nc2ccccc2[nH]1)c1ccccc1,-1,-12,-9,-2,8,-4,.,.
CC(=O)Nc1ccc(S(=O)(=O)N2CCC(C(=O)NCCC(=O)NCc3ccccc3)CC2)cc1,-1,-3,-10,-1,14,-6,.,.
SMILES,ABHD5 PLIN5 PPI,HIF-2a inh,Peg3 prom inh,KKLEB tox,CF NFkB inh,MITF TRPM1 inh,ABHD5-PLIN5 conf,HNF4 split-luc
CCOc1ccc(NC(=O)CS(=O)CC(=O)Nc2cccnc2)cc1 (stereo not given),2,16,1,10,4,-9,.,.
COc1cccc(/C=N/Nc2ccc(S(=O)(=O)O)cc2)c1O,4,18,11,5,6,-2,.,.
CCC(C)NC(=O)C(Cc1ccccc1)NS(=O)(=O)c1ccc2c(c1)oc(=O)n2C (stereo not given),1,-6,-19,2,0,-10,.,.
COc1ccc(N(C(=O)Cc2cccs2)C(C(=O)NC2CCCC2)c2ccncc2)cc1OC (stereo not given),-3,18,2,14,-3,-4,.,.
O=C1COc2ccc(C(=O)/C=C/c3ccccc3)cc2N1,47*,-127,20,1,2,6,77*,62*
CCOc1ccc2[nH]c(=O)c(CN(Cc3ccco3)C(CC)c3nnnn3Cc3ccccc3)cc2c1 (stereo not given),24*,14,29,1,8,9,11,21*
C=CCOC(=O)C(=O)/C=C/c1ccc2c(c1)Cc1ccccc1-2,35*,-19,-38,-1,-7,-5,77*,71*
O=C(/C=C/c1cccc([N+](=O)[O-])c1)c1ccco1,71*,7,7,-6,3,9,97*,97*
CCCCC(=O)NC(c1ccco1)c1cc(Cl)c2cccnc2c1O (stereo not given),7,35,49,-12,21,6,.,.
CC1CCC2(CC1)NC(=O)N(CC(=O)N1CC(C)CC(C)C1)C2=O (stereo not given),-11,5,8,18,-1,.,.,.

# Screening data: PubChem BioAssay, several laboratories
